Potency data for 99 molecules are collected here from PubChem BioAssay AID504834 (National Center for Advancing Translational Sciences (NCATS), 2011).

Screen size: about 320,000 compounds; about 22,000 (6.9%) were called active. Where a call stands in place of a potency, no number is given. About 27% were inconclusive and are not listed. Calls come from the whole dose curve; as a rule, active = well fitted inhibition curve with a large enough effect; inconclusive = small, poorly fitted or top-dose-only effect, or another doubt; inactive = no such curve, though single readings can be large or run the other way. For the sample, actives were picked, then their nearest neighbours and some compounds at random.
Potency is the fitted concentration of half-maximal effect.

A short description of this test: Primary qHTS for delayed death inhibitors of the malarial parasite plastid, 96 hour incubation. As to conditions: P. falciparum luciferase reporter growth; series mostly up to 28.7 µM. The method in brief: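 Plates of compound plus infected erythrocytes (2% hematocrit, 0.05% parasitemia final) incubate 96 hours, 37 C, 5% CO2. Detection reagent added; reduced luminescence from the parasites' luciferase reporter flags inhibition.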
Regarding `CCc1nc2ccc(C(=O)N3CCN(c4cccc(Cl)c4)CC3)cc2nc1CC`, the Potency is 7.38 µM (active).
As for `COc1cccc(-c2cc(C(=O)N3CCN(c4ccccc4OC)CC3)no2)c1`, the Potency entry was “inactive”.
Under `CCOC(=O)N1CCN(C(=O)C2CC(c3ccc(F)cc3)=NO2)CC1` (centres undefined) stands 4.65 µM (active).
On to `Oc1ccc(C2Nc3cccc4cccc(c34)N2)cc1`, for which the Potency is 10.4 µM (active).
Turning to `O=C(O)c1ccccc1CSc1nc2ccccc2s1`, the Potency result is “inactive”.
Regarding `CCCNC(=O)c1onc(CSc2ccc(F)cc2)c1C(=O)NC(C)C`, the Potency was 11.7 µM (active).
Take `Cc1ccccc1CSCCNC(=O)c1ccc(N(C)S(=O)(=O)c2ccccc2)cc1`: the Potency result was “inactive”.
As to `Cc1cc(C)n(-c2nnc(N3CCN(c4ccccc4)CC3)nn2)n1`, the Potency is 0.329 µM (active).
As to `CC(=O)Nc1ccc(NC(=O)COC(=O)c2ccccc2C(=O)c2ccccc2)cc1`, the Potency result was “inactive”.
Turning to `Cc1cc(-c2ccc(C)c(S(=O)(=O)NCCCN(Cc3ccccc3)C(C)C)c2)on1`, the Potency result is “inactive”.
Then `COc1ccc(CCN=C2SCC(=O)N2C)cc1OC`, with “inactive”.
As for `COc1ccc(N2C(=O)c3ccccc3NC2c2ccc(OC)c(CN3CCOCC3)c2)cc1` (centres undefined), the Potency entry was “inactive”.
For the molecule `COc1cccc(C(=O)NC(=O)Nc2nc(C)cc(C(F)(F)F)n2)c1`, the Potency entry was “inactive”.
With `Cc1oc(-c2ccccc2Cl)[n+]([O-])c1C`, the Potency entry is “inactive”.
`CCN(CC)S(=O)(=O)c1cc(C(=O)Nc2cc(S(=O)(=O)N3CCOCC3)ccc2N2CCCC2)ccc1F`: the Potency is 2.62 µM (active).
As to `CC1C(=O)NC(=O)C1c1ccccc1` (centres undefined), the Potency entry is “inactive”.
Consider `CCN1C(=O)/C(=C\N2CCN(c3cccc(Cl)c3)CC2)SC1=S`, for which the Potency result was “inactive”.
Consider `COc1cc(CN2CCC(C(N)=O)CC2)ccc1OCc1ccccc1`, for which the Potency entry is “inactive”.
In the case of `COc1ccc(-n2c(-c3ccccc3)nc3ccccc3c2=O)cc1`, the Potency result was “inactive”.
`Cc1ccc(CNCc2ccc3c(c2)OCO3)c(C)c1`: the Potency result is “inactive”.
Take `Nc1nc(SCC(=O)Nc2ccc(Cl)cc2C(F)(F)F)n[nH]1`: the Potency entry is “inactive”.
With `CC1CCN(C(=O)CCNC(=O)c2ccccc2)CC1`, the Potency entry is “inactive”.
Regarding `Cc1ccc(S(=O)(=O)NC(=O)Nc2nc(-c3ccc(F)c(F)c3)cs2)cc1`, the Potency entry is “inactive”.
Under `CN(C(=O)C1CCN(c2ncnc3c2nc2n3CCCCC2)CC1)C1CCCCC1` stands “inactive”; under `COc1ccc(-c2nn(-c3ccccc3)cc2/C=C2/SC(=S)N(CCCC(=O)O)C2=O)c(C)c1`, “inactive”; under `Cc1ccc2[nH]c3c(=O)n(CC(=O)NCCc4ccc(Cl)cc4)ncc3c2c1`, 13.1 µM (active).
On to `COc1ccc(/C(C)=N\NC(=O)c2ccc(-c3ccccc3)cc2)c(F)c1`, for which the Potency is 10.4 µM (active).
Turning to `N#Cc1ccc(S(=O)(=O)NCC(=O)OCC(=O)NCCc2ccccc2)cc1`, the Potency result was “inactive”.
Regarding `CCN1C(=O)/C(=C2/Sc3ccccc3N2CCCS(=O)(=O)O)SC1=S`, the Potency result was “inactive”.
Then `C=CCn1c(=NC(=O)c2cccs2)sc2cc(NC(C)=O)ccc21`, with “inactive”; and `COc1ccccc1OCc1ccc(C(=O)NC(C)c2ccccc2)o1` (centres undefined), with “inactive”.
Take `CN(NC(=O)c1ccccc1F)c1nc(C(F)(F)F)nc2ccccc12`: the Potency is 11.7 µM (active).
As to `Cc1ccc(C(=O)NC(=S)NCCN2CCOCC2)cc1`, the Potency result is “inactive”.
Under `CCCOC(=O)CC1C(=O)NCCN1Cc1ccc(F)cc1` (centres undefined) stands “inactive”.
As to `N#C/C(=C/c1ccc(Cl)cc1)NC(=O)c1ccccc1`, the Potency was 3.7 µM (active).
With `CCOC(=O)C1CCCN(C(=O)CN(c2ccc(OC)cc2)S(=O)(=O)c2c(C)noc2C)C1` (centres undefined), the Potency result is “inactive”.
With `CC(=O)Cn1cnc2c(cnn2-c2ccccc2)c1=O`, the Potency result is “inactive”.
Then `CCN1C(=O)[C@@H]2[C@@H](c3ccc(-c4cccc(Cl)c4)cc3)N3CCC[C@@]3(C(=O)OC)[C@@H]2C1=O`, with 8.28 µM (active); and `CC1(C)Cc2cccc(OCC(=O)Nc3nccs3)c2O1`, with “inactive”.
For `CCC(CC)c1nnc(NC(=O)/C=C/c2ccco2)s1`, the Potency entry was “inactive”.
`CCC1(C)Cc2c(sc3[nH]c(=S)n(Cc4ccccc4)c(=O)c23)CO1` (centres undefined): the Potency result was “inactive”.
Regarding `Cc1cc(NC(=O)COc2ccc([N+](=O)[O-])cc2)no1`, the Potency result was “inactive”.
Turning to `Cc1cc(C(C)(C)C)n2nc(C)c(-c3ccccc3)c2n1`, the Potency entry is “inactive”.
As to `CC[C@]1([C@H]2O[C@@H]([C@@H]3O[C@](O)(CO)[C@@H](C)C[C@H]3C)C[C@H]2C)CC[C@@H]([C@]2(C)CC[C@@]3(C[C@@H](O)[C@@H](C)[C@@H]([C@H](C)[C@H](OC)[C@H](C)C(=O)O)O3)O2)O1`, the Potency was 0.019 µM (active).
As for `COCCNC(=O)c1ccc2c(c1)ncn2-c1ccc(C)c(Cl)c1`, the Potency result is “inactive”.
Then `Cc1ccc(OCC(=O)Nc2ccc(N3CCN(C(=O)c4ccco4)CC3)cc2)c(C)c1`, with “inactive”.
On to `O=C(NCCCc1ccccc1)C1CCC(=O)N(CCc2ccc(Cl)cc2)C1` (centres undefined), for which the Potency entry is “inactive”.
Take `CO[C@H]1[C@@H]2C=CO[C@@H](O[C@H]3O[C@@H](CO)[C@H](O)[C@@H](O)[C@@H]3O)[C@@H]2[C@@]2(CO)O[C@@H]12`: the Potency result is “inactive”.
Take `COc1cc(Cn2c(N)c(C(=O)NCc3ccco3)c3nc4ccccc4nc32)cc(OC)c1OC`: the Potency is 1.65 µM (active).
Under `O=C(CN(C(=O)c1csnn1)c1cccc(Cl)c1)NC1CCCC1` stands “inactive”; under `Cc1ccc(C23CC4CC(CC(C(=O)NCC(=O)O)(C4)C2)C3)cc1`, “inactive”.
With `CC1(C(=O)O)CCC(C(=O)Nc2ccc(Cl)c(Cl)c2)C1(C)C` (centres undefined), the Potency was 10.4 µM (active).
Consider `C/C=C(\C)C(=O)N1CC2(CC(c3cccc(NC(=O)CCCCC)c3)=NO2)C[C@@H]1C(N)=O` (some centres undefined), for which the Potency entry is “inactive”.
Consider `CC1CCC(N2CC(=O)N(Cc3ccc4c(c3)OCO4)C(c3ccc(F)cc3)C2=O)CC1` (centres undefined), for which the Potency is 9.28 µM (active).
Take `Cc1ccc(NC(=S)N(CCN(C)C)Cc2cccs2)cc1C`: the Potency result is “inactive”.
Turning to `CCC(=O)N(CCc1ccccc1)Cc1cc2cc(C)ccc2[nH]c1=O`, the Potency entry was “inactive”.
`CC(CN1CCC(n2nccc2NC(=O)C2CCCC2)CC1)c1ccccc1` (centres undefined): the Potency is 9.28 µM (active).
Under `O=S(=O)(NCCc1ccc(F)cc1)c1cccc2cccnc12` stands “inactive”; under `O=C(Nc1ccccc1C(=O)O)c1ccc(N2C(=O)C3CC=CCC3C2=O)cc1` (centres undefined), “inactive”.
With `O=C(NCc1ccncc1)C1CCN(C(=O)c2cccc(Cl)c2)CC1`, the Potency entry is “inactive”.
`CN(c1ccccc1)S(=O)(=O)c1ccc(NC(=O)COc2ccccc2)cc1`: the Potency entry is “inactive”.
Then `CN(C)S(=O)(=O)c1ccc(C(=O)NCC(C)(C)N2CCOCC2)cc1`, with “inactive”; and `C[N+](C)(CCCCCC[N+](C)(C)CCCN1C(=O)c2cccc3cccc(c23)C1=O)CCCN1C(=O)c2cccc3cccc(c23)C1=O`, with 0.233 µM (active); and `COc1ccc(-c2csc(NC(=O)COC(=O)c3ccc(Br)o3)n2)cc1`, with “inactive”.
Take `CC(C(=O)NC1CCCCC1)N1C(=O)c2cccc3cccc1c23` (centres undefined): the Potency entry is “inactive”.
Regarding `COc1cc(NC(=O)CCNC(=O)Cn2ccc3ccccc3c2=O)cc(OC)c1OC`, the Potency result was “inactive”.
In the case of `Cc1ccc(OCCCC(=O)Nc2ccc(S(=O)(=O)Nc3cc(C)nc(C)n3)cc2)cc1`, the Potency entry was “inactive”.
As to `c1ccc(-c2cnc(CN3CCN(c4ccccc4)CC3)o2)cc1`, the Potency entry was “inactive”.
With `CC(C)Cn1c(=O)c2ccccc2n2c(CCC(=O)NCc3ccccn3)nnc12`, the Potency is 13.1 µM (active).
Consider `CCOC(=O)COc1ccc(Cl)cc1C1NC(=O)NC(C)=C1C(C)=O` (centres undefined), for which the Potency entry is “inactive”.
As for `CC1CCCCC1NC(=O)/C(C#N)=C/C=C/c1ccccc1[N+](=O)[O-]` (centres undefined), the Potency is 11.7 µM (active).
`COc1ccc(C2/C=C\CN(CC(C)C)CC(=O)N2Cc2ccc(F)cc2)cc1` (centres undefined): the Potency entry was “inactive”.
For the molecule `CCc1c(C)nc2cc(C)[nH]n2c1=O`, the Potency was 3.7 µM (active).
As for `Cc1cc(C)n2nc(SCC(=O)NC(=O)NCc3ccco3)nc2n1`, the Potency result was “inactive”.
In the case of `CC(=O)Nc1cccc(C(=O)Nc2nc(C)cs2)c1`, the Potency entry was “inactive”.
Regarding `CCc1cccc(CC)c1NC(=S)NCc1ccc2[nH]c(C)cc2c1`, the Potency was 2.62 µM (active).
As to `CCCn1c(C2CCCN2c2nc(-c3ccc(C)cc3)cs2)nc2cc(Cl)c(N3CCCCC3)cc21` (centres undefined), the Potency is 3.29 µM (active).
Regarding `CCC1CCC2(CC1)NC(=O)N(CC(=O)Nc1ccc(OC)cc1)C2=O` (centres undefined), the Potency entry was “inactive”.
Turning to `C/C=N/N(c1ccccc1)c1ccccc1`, the Potency entry is “inactive”.
For the molecule `Cc1ccc(S(=O)(=O)CCC(=O)OCC(=O)N(C)C2CCS(=O)(=O)C2)cc1` (centres undefined), the Potency entry is “inactive”.
Under `Cc1cccc(OCC(=O)NCCNC(=O)c2cccnc2)c1` stands “inactive”.
Under `O=C(Nc1ccc(Cl)cc1)N1CCc2[nH]c3ccccc3c2C1` stands “inactive”; under `CC(=O)[C@@]12O[C@@H]1C[C@H]1[C@@H]3CC[C@H]4C[C@@H](O)CC[C@]4(C)[C@H]3CC[C@@]12C`, “inactive”.
As to `CCOCC(=O)Nc1sc2c(c1C(=O)OCC)CCCC2`, the Potency entry is “inactive”.
As to `Cc1cccn2c(=O)c(C=O)c(Nc3ccc(S(N)(=O)=O)cc3)nc12`, the Potency was 5.86 µM (active).
Then `NS(=O)(=O)c1ccc2nc(NC(=O)C3=COCCO3)sc2c1`, with “inactive”; and `O=C(NCc1ccco1)/C(=C\c1cccc([N+](=O)[O-])c1)NC(=O)c1ccco1`, with “inactive”.
For `CCCc1nc2c(C)cc(-c3nc4ccccc4n3C)cc2n1Cc1ccc(-c2ccccc2C(=O)O)cc1`, the Potency is 1.51 µM (active).
For the molecule `O=S(=O)(c1cccc(Cn2nnc(-c3ccc(F)cc3)n2)c1)N1CCOCC1`, the Potency entry is “inactive”.
As for `O=C(Nc1nnc(C2CC2)s1)c1cc(Cl)sc1Cl`, the Potency entry was “inactive”.
As to `COc1ccccc1N=C1SCCCN1C`, the Potency result is “inactive”.
Turning to `COc1ccc(NC(=O)CSc2nncc(=O)n2N)cc1OC`, the Potency result was “inactive”.
Under `O=C(c1ccc(Cl)c(S(=O)(=O)N2CCCCC2)c1)N1CCCCCC1` stands “inactive”.
As for `Cc1cccc(-n2cc(CN3CCN(C(=O)c4ncn[nH]4)CC3)c(-c3cccc(F)c3)n2)c1`, the Potency result is “inactive”.
For the molecule `NC(=O)C1CC(=O)N(c2ccc(OCC(=O)NCc3ccccc3)cc2)C1` (centres undefined), the Potency entry was “inactive”.
Under `CCOc1ccc2[nH]c3nc(SCC(=O)NC4CCCC4)nnc3c2c1` stands “inactive”.
In the case of `O=C(NC1(C(F)(F)F)NC(=O)N(C2CCCCC2)C1=O)c1ccco1` (centres undefined), the Potency entry is “inactive”.
Turning to `O=C(NCCc1csc(-c2ccccc2)n1)c1ccccc1F`, the Potency result was “inactive”.
Turning to `C=CCNC(=O)c1ccccc1SCc1c(C)noc1C`, the Potency result is “inactive”.
